Active and inactive are the calls of the source. How the source made its calls: active means hit-call score of the fitted dose curve at least 0.9, where 1 is the maximum; inactive means score below 0.9.
Biological target: human (CYP19A1), CYP19A1 (gene 1588) (UniProt P11511)
Assay: ERF_TW_ENZ_hCYP19A1: Eurofins (ERF) Enzymatic CYP450 LeadHunter Assay for human (CYP19A1)
Procedure: ERF_TW_ENZ_hCYP19A1 is a biochemical, single-readout assay that uses extracted gene-proteins in a cell-free assay. Measurements were taken 0.75 hour after chemical dosing in a 96-well plate. See CYP19A1 Human CYP450 Enzymatic Assay, Panlabs.ERF_TW_ENZ_hCYP19A1 is an assay component calculated from the ERF_TW_ENZ_hCYP19A1 assay. It is designed to measure enzyme activity using a type of enzyme reporter as detected by fluorescence intensity with spectrophotometry technology.Data from the assay component ERF_TW_ENZ_hCYP19A1 was analyzed at the assay endpoint, ERF_TW_ENZ_hCYP19A1, in the positive analysis fitting direction relative to DMSO as the negative control and baseline of activity. Using a type of enzyme reporter, loss-of-signal activity can be used to understand changes in enzymatic activity as they relate to gene CYP19A1. To generalize the intended target to other relatable targets, this assay endpoint is annotated to the cyp intended target family, where the subfamily is steroidogenesis-related.
Human recombinant CYP450 19 plus P450 reductase, expressed in baculovirus infected insect BTI-TN-5B1-4 cells is used. Test compound and/or vehicle is preincubated with 4 nM enzyme in phosphate buffer pH 7.4 for 15 minutes at 37C. […] Determination of the amount of dibenzylfluorescein remaining is read spectrofluorimetrically. […]

Chain of human (CYP19A1), CYP19A1 (gene 1588) (P11511 whole entry, looked up): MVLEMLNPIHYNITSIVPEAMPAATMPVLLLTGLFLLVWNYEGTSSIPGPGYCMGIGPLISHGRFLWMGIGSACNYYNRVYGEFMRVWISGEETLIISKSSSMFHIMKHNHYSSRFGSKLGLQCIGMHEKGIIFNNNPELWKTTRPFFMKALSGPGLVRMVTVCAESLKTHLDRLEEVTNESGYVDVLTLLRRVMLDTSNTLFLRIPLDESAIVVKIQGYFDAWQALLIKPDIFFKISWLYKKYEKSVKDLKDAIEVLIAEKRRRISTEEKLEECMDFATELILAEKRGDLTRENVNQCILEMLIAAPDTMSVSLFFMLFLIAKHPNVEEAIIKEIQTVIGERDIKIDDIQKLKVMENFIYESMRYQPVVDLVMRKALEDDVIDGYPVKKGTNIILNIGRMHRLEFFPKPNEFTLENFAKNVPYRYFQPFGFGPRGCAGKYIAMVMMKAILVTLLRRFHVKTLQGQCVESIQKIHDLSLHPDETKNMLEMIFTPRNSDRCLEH

Structure (SMILES)	AC50
COc1cc(CCC(=O)CC(=O)CCc2ccc(O)c(OC)c2)ccc1O	5.05 µM (active)

From PubChem BioAssay AID2284073 (EPA ToxCast)
